In all, about 11,000 compounds went through this assay and about 310 (2.8%) were called active. Cut-off read from the data, not from the text of the source: active = activity change below about -85%; inactive = the rest. The entries come from a sample that favours actives as a whole.

The assay concerns intestinal alkaline phosphatase [Mus musculus]. The assay can be described thus: activators of mouse IAP, confirmation, biochemical, luminescence, single concentration (AID 434970). The following applies: purified mouse IAP, CDP-Star luminescence, 30 min, at 10 µM; activation factor: measured here: IAP activation factor, stronger effect = higher value; activity change, negative = activation: stronger effect = lower value.
`Cc1c(Cl)cccc1NC(=S)NCCC(c1ccccc1)c1ccccc1`: the activation factor was determined as 4.75 and the activity change, negative = activation is -375% (active).

`O=S(=O)(Nc1ccccc1)c1ccc(Oc2ncc(C(F)(F)F)cc2Cl)cc1`: the activation factor came to 0.903 and the activity change, negative = activation is 9.65% (inactive).

Turning to `O=C(Nc1ccc(F)cc1F)Nc1csc2ccccc12`, the activation factor amounted to 1.77 and the activity change, negative = activation was -77.3% (inactive).

As for `CCCn1c(Nc2ccccc2C)nc2ccccc21`, the activation factor came out at 0.988 and the activity change, negative = activation was 1.25% (inactive).

Regarding `O=C(Nc1ccc(Cl)cc1)N[C@@H]1c2c(ccc3ccccc23)OC[C@@H]1CO`, the activation factor worked out at 4.85 and the activity change, negative = activation was -385% (active).

`Cc1ccc(Cn2nc(C)c(NC(=O)C3CC3)c2C)cc1`: the activation factor is 1.06 and the activity change, negative = activation is -6.3% (inactive).

Consider `CCCN1C2CCCC1CC(NC(=O)c1cc(OC)c(OC)c(OC)c1)C2` (stereo not given), for which the activation factor was determined as 0.893 and the activity change, negative = activation is 10.7% (inactive).

In the case of `CCOC(=O)C1=CN(Cc2cccc(-c3ccc4c(c3)OCO4)c2)S(=O)(=O)N(C)C1C` (stereo not given), the activation factor came out at 1 and the activity change, negative = activation is -0.3% (inactive).

As to `O=C(Nc1ccccc1)Nc1cc(Cl)cc(Cl)c1`, the activation factor is 3.41 and the activity change, negative = activation was -241% (active).

As for `COc1ccc(NC(=O)C(=O)NCCN2CCN(C(=O)C(c3ccccc3)c3ccccc3)CC2)cc1`, the activation factor was found to be 1.05 and the activity change, negative = activation was -5.05% (inactive).

In the case of `C=CCNC(=O)/C(=C/c1ccco1)NC(=O)c1ccc(Br)o1`, the activation factor turned out to be 0.906 and the activity change, negative = activation was 9.4% (inactive).

As for `Cc1noc(C)c1S(=O)(=O)N(C)C[C@H]1Oc2ccc(NC(=O)NC3CCCCC3)cc2C(=O)N([C@H](C)CO)C[C@@H]1C`, the activation factor was 1.82 and the activity change, negative = activation was -81.5% (inactive).

On to `CCc1ccc(NC(=O)C2CCN(S(=O)(=O)c3ccc4c(c3)CC(C)N4C(C)=O)CC2)cc1` (stereo not given), for which the activation factor came to 1.49 and the activity change, negative = activation was -48.7% (inactive).

On to `CC(C)(C)OC(=O)N[C@@H](Cc1ccccc1)c1nnc(SCC(=O)O)o1`, for which the activation factor worked out at 0.956 and the activity change, negative = activation is 4.4% (inactive).

Take `O=c1[nH]c2ccc(S(=O)(=O)Nc3ccc(-c4nnc5n4CCCCC5)cc3)cc2o1`: the activation factor came to 0.87 and the activity change, negative = activation was 13% (inactive).

Consider `COC(=O)c1ccc(NC(=O)Nc2cccc(F)c2)cc1`, for which the activation factor was 1.97 and the activity change, negative = activation was -97.4% (active).

Regarding `COc1ccc(C2C(C(=O)Nc3ccccc3)=C(C)N=C3SCC(=O)N32)cc1` (stereo not given), the activation factor stood at 0.843 and the activity change, negative = activation is 15.7% (inactive).

As to `C[C@H](CO)N1C[C@H](C)[C@@H](CN(C)C(=O)Nc2ccc3c(c2)OCO3)Oc2ccc(NC(=O)Nc3ccc4c(c3)OCO4)cc2C1=O`, the activation factor was determined as 1.75 and the activity change, negative = activation was -74.9% (inactive).

For the compound `COc1ccc(C2=NOC(Cn3nc(-c4ccccc4)cc3C(=O)NCc3ccccc3OC)C2)cc1` (stereo not given), the activation factor was 1.68 and the activity change, negative = activation is -67.7% (inactive).

For the compound `CC(=O)OC(C(=O)NC1CCCCC1)c1cccc(C)c1` (stereo not given), the activation factor worked out at 1.04 and the activity change, negative = activation is -4.4% (inactive).

`CCCCN1CC[C@@H]2C=CC[C@H](C(=O)OC)[C@@H]2C1=O`: the activation factor turned out to be 0.952 and the activity change, negative = activation is 4.85% (inactive).

Regarding `CCCc1c(O)nc(SC2CC(=O)N(c3cc(OC)ccc3OC)C2=O)[nH]c1=O` (stereo not given), the activation factor was found to be 1.01 and the activity change, negative = activation is -0.65% (inactive).

`COc1cccc(NC(=O)COC(=O)c2cc(S(=O)(=O)N3CCOCC3)ccc2C)c1`: the activation factor was 0.964 and the activity change, negative = activation was 3.65% (inactive).

In the case of `C#CCOCCOCCOCCNc1nc(N2CCN(C(=O)CCCCCCCCCCNC(=O)[C@H]([C@@H](C)CC)n3cc(CCCCN=C(N)N)nn3)CC2)nc(N2CCN(C(=O)CCCCCCCCCCNC(=O)[C@H](CCCN=C(N)N)n3cc(C[C@@H](C)CC)nn3)CC2)n1`, the activation factor amounted to 9.52 and the activity change, negative = activation is -852% (active).

With `CCN(CC)S(=O)(=O)c1cccc(NC(=O)Nc2cccc(C(F)(F)F)c2)c1`, the activation factor is 4.57 and the activity change, negative = activation is -357% (active).

Regarding `Cc1ccc(NC(=O)NCCCc2ccccc2)cc1`, the activation factor is 1.29 and the activity change, negative = activation was -28.6% (inactive).

In the case of `N#CCc1ccc(NC(=O)Nc2cccc3ccccc23)cc1`, the activation factor was found to be 1.89 and the activity change, negative = activation was -89.1% (inactive).

Regarding `C[C@@H]1CN([C@H](C)CO)C(=O)c2cc(NC(=O)Nc3cccc4ccccc34)ccc2O[C@H]1CN(C)Cc1ccc(C(F)(F)F)cc1`, the activation factor stood at 2.2 and the activity change, negative = activation was -120% (active).

Regarding `COC(=O)Nc1ccc2c(c1)OCO2`, the activation factor amounted to 0.903 and the activity change, negative = activation was 9.6% (inactive).

Turning to `CC(C)C(=O)Nc1cccc(C(=O)Nc2ccc3c(c2)OCO3)c1`, the activation factor stood at 0.972 and the activity change, negative = activation was 2.8% (inactive).

`CCN(CC)CCNC(=O)Cn1nc(-c2ccccc2)c2ccccc2c1=O`: the activation factor came to 0.954 and the activity change, negative = activation was 4.6% (inactive).

`COc1ccc(C2/C=C\CC(NS(=O)(=O)c3ccc(C)cc3)CC(=O)N2Cc2ccccc2F)cc1` (stereo not given): the activation factor turned out to be 1.18 and the activity change, negative = activation is -17.7% (inactive).

In the case of `Cc1cc(NC(=O)Nc2ccc(Cl)cc2)n(-c2ccccc2)n1`, the activation factor amounted to 2.07 and the activity change, negative = activation is -107% (active).

On to `COCCCNC(=O)C[C@H]1C[C@H](C(=O)N2CCCCC2)[C@@]2(CCc3ccccc3)c3[nH]c4ccc(Cl)cc4c3CCN2C1=O`, for which the activation factor was found to be 1.2 and the activity change, negative = activation is -19.7% (inactive).

For the compound `O=C(CSc1ncn[nH]1)CSc1ncn[nH]1`, the activation factor was found to be 0.517 and the activity change, negative = activation is 48.3% (inactive).

Consider `Cc1cccc(NC(=O)NCCc2c[nH]c3ccccc23)c1`, for which the activation factor was 1.72 and the activity change, negative = activation was -71.8% (inactive).

Consider `O=C(Nc1ccc(OC(F)F)cc1)Nc1cccc(C(F)(F)F)c1`, for which the activation factor is 1.99 and the activity change, negative = activation is -99.2% (active).

With `CCOC(=O)c1ccc(NC(=O)NCc2ccc(OC)cc2)cc1`, the activation factor came out at 1.49 and the activity change, negative = activation was -49% (inactive).

Regarding `Cc1ccccc1-c1cc(C(=O)NCc2cccc(Br)c2)n(CC2CC(c3cccnc3)=NO2)n1` (stereo not given), the activation factor came out at 1.56 and the activity change, negative = activation is -55.5% (inactive).

On to `COc1cc(C(=O)NC2CC3CCCC(C2)N3CC(=O)Nc2ccccc2)cc(OC)c1OC` (stereo not given), for which the activation factor worked out at 1.07 and the activity change, negative = activation is -6.8% (inactive).

For the origin of these results see PubChem BioAssay AID434970 (Sanford-Burnham Center for Chemical Genomics, 2010).
